# BAZ2B inh: BAZ2B (human) inhibition | actives 4.4% (n = 360,000) | Potency, µM (doses to about 114 µM), for inactives: at the highest dose activity change, negative = inhibition, hits mostly inhibitors | AlphaScreen BAZ2B-H3K14Ac peptide displacement | AID 504333 | Q9UIF8; further: on the % scale 0 is the no-effect control and ±100 the full control effect; nearly all actives have a fitted effect of over 60% in size
#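 Inhibition is scored as reduced AlphaScreen emission. The BAZ2B/b-H3(5-23)K14Ac complex (50 nM each) in PBS pH 7.4, 0.01% Tween-20 meets compound (up to 110 uM) for 30 min at RT before bead addition.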
# GLS inhibitor: inhibitors of human glutaminase (GLS). O94925. GLS enzymatic activity, qHTS titration. Potency, µM (top dose mostly 45.5 µM), for inactives: at the highest dose activity change, negative = inhibition, usual class: inhibitors. actives 0.21% (n = 410,000); further: on the % scale 0 is the no-effect control and ±100 the full control effect
#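 hKGA; 45 mM KH2PO4 pH 8.2 + 0.02% Tween-20; cpd via pin tool; 1 mM Gln soln; GluOx/HRP/Amplex Red; RT 30 min; fluor. t0 & final.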
# G9a inh: blocks human histone lysine methyltransferase G9a. Potency, µM (top dose mostly 102 µM), without a hit: top-dose activity, negative = inhibition, most hits filed as inhibitors. actives 8.8% (n = 350,000). G9a H3K9 monomethylation, AlphaScreen, 2 h; further: on the % scale 0 is the no-effect control and ±100 the full control effect; nearly all actives have a fitted effect of over 75% in size
# Target sequence (Q96KQ7 913-1193 limits assumed): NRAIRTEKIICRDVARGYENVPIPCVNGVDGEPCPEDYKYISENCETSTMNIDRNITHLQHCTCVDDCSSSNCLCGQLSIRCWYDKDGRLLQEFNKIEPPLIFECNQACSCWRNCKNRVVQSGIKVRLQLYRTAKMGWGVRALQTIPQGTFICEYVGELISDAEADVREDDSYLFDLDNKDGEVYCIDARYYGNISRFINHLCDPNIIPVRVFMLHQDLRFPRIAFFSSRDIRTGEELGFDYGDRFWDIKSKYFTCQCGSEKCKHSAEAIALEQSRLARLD
#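 Enzyme 20 nM + cpd, 15 min RT; add b-H3K9 pep 500 nM / SAM 20 uM; 2 h RT; anti-H3K9me1 Ab 0.5 ug/mL + SA donor / anti-rabbit acceptor beads 20 ug/mL each, 10 min; AlphaScreen read.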
# HP1b chromo inh: blocks HP1-beta chromodomain binding to methylated histone tails; AlphaScreen HP1-beta / biotin-H3K9me3 peptide binding; Potency, µM (series often up to 114 µM), without a hit: top-dose activity change, negative = inhibition, actives largely listed as inhibitors; actives 0.56% (n = 390,000); further: nearly all actives have a fitted effect of over 70% in size
# Target sequence (P83916 whole entry, looked up): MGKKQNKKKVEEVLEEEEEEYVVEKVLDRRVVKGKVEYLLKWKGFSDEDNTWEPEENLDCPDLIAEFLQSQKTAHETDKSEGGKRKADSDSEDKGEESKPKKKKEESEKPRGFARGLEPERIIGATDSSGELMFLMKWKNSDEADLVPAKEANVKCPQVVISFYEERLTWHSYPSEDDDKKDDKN
#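 HP1-beta protein (50 nM final) preincubated 30 min at room temperature with biotinylated H3(1-18)K9me3 peptide (50 nM) in PBS pH 7.4, 0.01% Tween-20, then compound added for 30 min. AlphaScreen streptavidin donor/nickel chelate acceptor beads (10 ug/mL final), 30 min dark, luminescence read.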
# JMJD2A Tudor: inhibitors of human JMJD2A Tudor domain | actives 4.4% (n = 390,000) | Potency, µM (highest dose often 114 µM), inactives show top-dose activity change, negative = inhibition, hits mostly inhibitors | AlphaScreen JMJD2A-Tudor / H3K4me3 peptide binding | O75164; further: on the % scale 0 is the no-effect control and ±100 the full control effect; nearly all actives have a fitted effect of over 50% in size
# The depositor's hits bear a star; u = inconclusive; x = no result given; [ ] = another dose, or the depositor's remark. Hits are enriched below; roughly 10% of the tested compounds scored in any of these assays. The call rests on the fitted dose curve; in most records, active means well fitted curve in the direction sought with a large enough effect; inconclusive means small, poorly fitted or top-dose-only effect, or another doubt; inactive means no such curve, though single readings can be large; an effect the other way counts as inactive or inconclusive. Potency means the concentration at half of the fitted maximal effect.
SMILES,BAZ2B inh,GLS inhibitor,G9a inh,HP1b chromo inh,JMJD2A Tudor
O=c1cc(CN2CCN(Cc3ccc(F)cc3)C(CCO)C2)[nH]c2ccccc12 (centres undefined),-2%,5%,25µM*,21%,-27%
Cc1nc2nc[nH]n2c(=O)c1NS(=O)(=O)c1ccc(C(C)(C)C)cc1,-2%,26%,-40%,37%,-2%
COc1ccccc1Nc1nc(-c2sc(NC(=O)C(C)(C)C)nc2C)cs1,u,10%,u,-29%,63µM*
CC(C)Cc1ccc(-c2cc3nc(NCCc4ccc(S(N)(=O)=O)cc4)ccn3n2)cc1,x,-2%,x,x,x
COc1ccccc1NC(=O)c1ccc(NS(C)(=O)=O)cc1,-1%,6%,-2%[12.7 µM],11%,-9%
CC(C)(C)C(=O)Nc1ccc2oc(-c3cc(F)c(F)cc3Cl)nc2c1,8%,7%,-2%,35%,-7%
CCOc1ncccc1C(=O)NC(C)CCc1ccccc1 (centres undefined),-2%,3%,-10%,20%,10%
CSc1nsc(SC)c1C(=O)NCCNS(=O)(=O)c1ccc(C)cc1,50µM*,8%,2.8µM*,30%,-11%
O=C(c1ccccc1)N1CCn2c1nc1ccccc12,5%,-9%,-7%[0.501 µM],5%,56µM*
COc1ccc(/C=C/C(=O)Nc2ccc3nc4c(c(Nc5ccccc5OC)c3c2)CCCC4)cc1,-38%,-6%,7.9µM*,-8%,u
COc1ccc(-c2ccc(=O)n(Cc3ccccc3)n2)cc1,8%,6%,x,37%,1%
CN(C)c1ccc(/C=N/NC(=O)c2ccccc2O)o1,3%,0%,28µM*,9%,-21%
CCCS(=O)(=O)C/C(N)=N/OC(=O)c1ccc(Cl)cc1,1%,-4%,7%,33%,12%
COc1cc(C2C3=C(Nc4ncnn42)c2ccccc2CC3)cc(OC)c1OC (centres undefined),-4%,-4%,32µM*,-10%,-24%
CCOC(=O)c1c(-c2ccc(C)cc2)csc1NC(=O)c1cc(=O)c2cc(C)ccc2o1,u,-11%,u,u,56µM*
CC(/C=C1\SC(=S)N(CCC(=O)Nc2ccc(O)cc2)C1=O)=C\c1ccccc1,-35%,-13%,-13%,-11%,u
COc1cc(OC)c(C2CC(=O)N3CN(c4ccccc4C)CSC3=C2C#N)cc1OC (centres undefined),56µM*,x,u,x,x
Cc1cc(C)cc(OCC(=O)OCCN2C(=O)c3ccccc3C2=O)c1,-4%,4%,56µM*,53%,21%
CCOC(=O)N1CCN(/[N+]([O-])=N/Oc2ccc([N+](=O)[O-])cc2[N+](=O)[O-])CC1,x,x,18µM*,63%,-19%
CCOC(=O)C1CCCN(C(=O)Cc2ccc(Cl)cc2)C1 (centres undefined),2%,1%,2%[59 µM],27%,15%
Cc1ccc(S(=O)(=O)N2CC3(O)CN(C(=O)OC(C)C)N(C(=O)OC(C)C)CC3(OC(=O)Nc3c(C)noc3C)C2)cc1 (centres undefined),x,2%,x,x,x
CCc1nc2sc3c(c2c(=O)n1NC(=O)CCl)CCCC3,-1%,-8%,u,34%,-5%
Nc1nnnn1CC(=O)N/N=C/c1cc([N+](=O)[O-])ccc1O,19%,15%,24%,30%,20µM*
Cc1sc(-c2cc3ccccc3oc2=O)nc1-c1ccc(Cl)c(Cl)c1,5%,11%,9%[59 µM],21%,u
CC1CC(C)CN(C(=O)CSc2n[nH]c(N)n2)C1 (centres undefined),x,24%,x,38%,2%
SMILES,BAZ2B inh,GLS inhibitor,G9a inh,HP1b chromo inh,JMJD2A Tudor
Cc1cc(/C=N/NC(=O)c2cccs2)c(C)n1-c1ccccc1,u,6%,u,0%,u
COc1ccc(CC(=O)N(CCC2=CCCCC2)c2c(N)n(Cc3ccccc3)c(=O)[nH]c2=O)cc1,x,4%,x,x,x
Cc1ccc(S(=O)(=O)NNC(=O)C(=O)NNc2ccccn2)cc1,u,25%,36%[2.33 µM],57%,-9%
COc1ccccc1N1CCN(C(=O)c2ccc(N(C)S(=O)(=O)c3ccccc3)cc2)CC1,-18%,0%,5%[59 µM],-15%,-30%
CCn1c(C)c(C(C)=O)c(N2CCN(c3ccc(OC)cc3)CC2)nc1=S,u,27%,35µM*,-4%,-31%
N=c1n(Cc2ccccc2)c2ccccc2n1CC(O)COc1ccc(Cl)cc1Cl (centres undefined),-38%,u,9%[12.7 µM],4%,u
COc1ccc(CN2C(=O)c3cccnc3C2Nc2cc(Cl)ccc2OC)cc1 (centres undefined),25µM*,22%,u,-23%,20µM*
Cc1cccc(NC(=O)Cn2c(=O)n(Cc3ccccc3)c(=O)c3sc4ccccc4c32)c1,10%,-8%,12%[59 µM],15%,-6%
O=C1C=Cc2ccccc2/C1=C/c1[nH]c(=O)[nH]c1O,-15%,-2%,u,34%,-11%
COc1cc(C2C(C(=O)c3ccc(C)o3)=C(O)C(=O)N2c2cc(C)on2)cc(OC)c1OC (centres undefined),6%,6%,0%[59 µM],30%,-2%
C=CCNC(=S)NNc1nc2c(c(=O)[nH]1)C1(CCCCC1)Cc1ccccc1-2,u,7%,14µM*,u,u
COCCn1c(C)nnc1SCC(=O)NNC(=O)c1ccc(Cl)cc1,0%,20%,50µM*,20%,4%
CCC1Oc2ccc(C)cc2N(CC(=O)NCCCN2CCCCC2C)C1=O (centres undefined),11%[57.1 µM],-3%,u,18%,-5%
Cc1ccccc1-c1nc(CS(=O)CC(=O)NC2CCCC2)c(C)o1 (centres undefined),-16%,-16%,79µM*,33%,12%
CCNc1nc(NC(C)C)nc(N(C#N)CCOc2ccccc2)n1,13%,-1%,13µM*,56%,-9%
COc1cc(C(CCN2CCOCC2)c2c(OC)cc(OC)c3ccc(=O)oc23)cc(OC)c1OC (centres undefined),x,x,-6%[59 µM],x,x
Oc1cc(O)cc(/C=C/c2ccc(O)c(O)c2)c1,u,u,0.67µM*,16µM*,45µM*
CCOC(=O)Cc1csc(NC(=O)c2cc(=O)c3ccccc3o2)n1,-25%,5%,-45%,29%,-13%
CC(=O)Nc1ccc(NC(=O)CSc2nnc(C3CC3)n2C)cc1,14%,1%,2%,29%,6%
C=CCNC(=S)NNC(=O)COc1cccc(Cl)c1,-5%,4%,25µM*,17%,-7%
